# Screening results (PubChem BioAssay)
# TRAIL sens C8 – viability loss with TRAIL in NB7+C8 cells, primary screen, TRAIL sensitizer project, cell-based, ATPlite luminescence; inhibition (viability loss, TRAIL sensitization), % at 10 µM; hit rate 1% among 360,000;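 active = compounds causing at least 50% loss of cell viability in the single-dose screen, relative to plate controls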
# HSP90 refold inh – HSP90 inhibitors, primary screen, cell lysate, luminescence | hit rate 0.91% among 290,000 | Rabbit reticulocyte lysate, luciferase refolding luminescence, 3 h | Heat shock protein HSP 90 (rabbit reticulocyte lysate; luciferase refolding) | inhibition, % at 5.6 µM;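 active = inhibition above the screen-wide mean plus 3 SD, computed separately per campaign, cut at about 16% in these data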;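 note: 0% = DMSO wells and 100% = 60 µM geldanamycin wells; inhibitors lower the luminescence because luciferase stays unfolded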
# HIF-2a block – HIF-2a reporter inhibitors, primary screen, luminescence, 786-0 RCC cells; inhibition, % at 18.8 µM; hit rate 0.72% among 360,000; 786-0 RCC cells HIF-2a reporter, luciferase luminescence, overnight;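 active = inhibition of the luminescence signal of 40% or more relative to plate controls, in a single-dose primary screen at 18.75 µM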
# TWEAK-Fn14 inh – inhibitors of TWEAK-Fn14 signaling, primary screen, luciferase reporter cells, uHTS; TWEAK-stimulated Fn14 reporter cells, luciferase luminescence, 8 h; inhibition, % at 10 µM; hit rate 2% among 360,000; AID 1159606, 2016; in the data active = inhibition above about 50%
# aSyn UTR inh – MLPCN primary screen, SNCA 5' untranslated region | alpha-synuclein 5'UTR reporter, inhibitor activity | inhibition, % (tested at 7.5 µM) | hit rate 0.82% among 300,000; in the data active = inhibition above about 60%;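 note: H4 neuroglioblastoma cells stably carrying SNCA 5'UTR luciferase fusion; 0% = DMSO wells and 100% = positive control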
# TROY signal inh – inhibitors of TROY-driven NF-kB signaling, primary screen, Q293 LMP1-TROYcd cells, NF-kB luciferase, uHTS | hit rate 0.98% among 360,000 | inhibition, % at 10 µM | Q293 LMP1-TROYcd NF-kB luciferase reporter, 4 h | AID 1347056, 2019;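 active = compounds whose plate-normalised and pattern-corrected inhibition of the luciferase reporter signal at the single screening dose is 50% or more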
# An asterisk follows results filed as active; nt = no result shown. An excerpt weighted towards active compounds, which were near 3.9% of everything screened.
SMILES,TRAIL sens C8,HSP90 refold inh,HIF-2a block,TWEAK-Fn14 inh,aSyn UTR inh,TROY signal inh
NC1=C(Cl)C(=O)c2ccc(S(N)(=O)=O)cc2C1=O,92*,nt,97*,108*,nt,86*
O=C(CC(Nc1ccccc1Cl)C(=O)O)c1ccccc1 (configuration not stated),13,3,-167,61*,-94,65*
Cn1ncc([N+](=O)[O-])c1C(=O)Nc1ccc2c(c1)OCCO2,-5,2,29,82*,nt,59*
CN(CCc1ccccc1)C(=O)c1ccc(NC(=O)Cc2ccc(NC(=O)C3CCCN(C(=O)CCc4ccccc4)C3)cc2)cc1 (configuration not stated),29,nt,-10,58*,nt,23
O=C(Nc1cccc(-c2cnc3ccccc3n2)c1)c1cccc(NC(=O)c2ccco2)c1,43,-1,-69,55*,-95,14
CCOc1ccc2nc(NC(=O)c3cccc(-c4cc5ccccc5oc4=O)c3)sc2c1,71*,0,-53,-79,-6,-3
Cc1cc(-c2csc(NCc3ccccc3)n2)c(C)n1C,-10,-1,17,-3,nt,8
Cc1oc(-c2ccoc2)nc1CN(CC1CCC(=O)N1)C(C)C (configuration not stated),2,1,16,1,12,6
Cc1nc(N2CCOCC2)nc(N2CCCCC2C)c1[N+](=O)[O-] (configuration not stated),-13,-1,27,-6,-15,7
N#C/C(=C\c1cn(Cc2ccc(F)cc2)c2ccccc12)C(=O)NCc1ccco1,-11,-4,11,-28,39,6
COC(=O)C[C@H]1C=C[C@@H](NC(=O)c2ccncc2)[C@@H](CO)O1,-1,nt,0,nt,nt,nt
O=C(c1cc(-c2ccncc2)nc2ccc(Br)cc12)N1CCN(c2ccccn2)CC1,-1,-4,-4,42,-6,13
CNc1ncnc2c1ncn2[C@H]1CN(CCOC)C[C@@H](CO)O1,5,nt,12,-14,nt,-3
CCOc1ccc(C2=Nn3c(nnc3-c3ccco3)SC2)cc1,13,0,-9,-28,23,-16
CCOc1ccc(-c2nnc(SCc3nnc(-c4ccccc4)o3)n2-c2ccccc2F)cc1,12,15,-82,52*,-43,61*
COc1ccc(-c2nn(-c3ccccc3)cc2/C=C2/SC(=S)N(CCC(=O)O)C2=O)cc1,5,-9,-15,-16,-39,10
Cc1cc(C)cc(NC(=O)COC(=O)Cc2ccccc2F)c1,-9,nt,8,75*,nt,-6
COc1cc(N2C(=O)C=CC2=O)ccc1N1C(=O)C=CC1=O,-7,nt,85*,-14,nt,11
NC(=O)c1csc(CCNC(=O)c2ccccc2)n1,7,nt,11,0,nt,-4
C[C@H]1CN([C@@H](C)CO)C(=O)c2cc(Br)cnc2O[C@H]1CN(C)C(=O)c1ccccn1,-12,nt,10,9,nt,-4
O=C(NNc1nc(-c2ccc(F)cc2)cs1)c1ccccc1,15,5,-3,-7,90*,-30
CN(CC(=O)Nc1ccccc1Cl)C(=O)CN1C(=O)NC(c2ccccc2)(c2ccccc2)C1=O,-12,nt,18,12,nt,4
CNC(=O)C[C@H]1C(=O)N(CCc2ccccc2)C[C@@H]1Cc1ccccc1,-6,nt,-48,-3,nt,-16
O=C(COC(=O)c1ccccc1[N+](=O)[O-])c1ccc2c(c1)OCO2,4,nt,-15,78*,-187,78*
CC1(C)CC(=O)C=C(NC2=CC3OC(c4ccccc4)OCC3OC2=O)C1 (configuration not stated),0,0,40,76*,-11,17
SMILES,TRAIL sens C8,HSP90 refold inh,HIF-2a block,TWEAK-Fn14 inh,aSyn UTR inh,TROY signal inh
COc1cccc(-c2nnc(-c3ccc(C)o3)o2)c1,58*,8,-119,36,53,-40
O=C(C1=C[C@@H](c2csc3ccccc23)C[C@@H](OCc2ccc(CO)cc2)O1)N1CCN(Cc2ccc3c(c2)OCO3)CC1,8,13,20,13,69*,6
COCCCNc1cc(C)nc2ccccc12,-4,2,9,6,12,-11
CC1=CN2C(=N)/C(=C/c3ccc([N+](=O)[O-])o3)C(=O)N=C2S1,2,-1,67*,45,-56,-19
CCNC(=O)C1CCCN(C(=O)c2ccco2)CC1 (configuration not stated),-11,nt,2,11,nt,-6
CCOC(=O)N1CCN(C(=O)/C(=C/c2cccc3ccccc23)NC(=O)c2ccc(OC)cc2)CC1,1,7,-114,19,nt,56*
NS(=O)(=O)c1ccc(Sc2ccccn2)c([N+](=O)[O-])c1,-13,1,11,13,-9,4
Cn1c(NCC(O)c2ccccc2)nc2c1c(=O)n(Cc1ccc(Cl)cc1)c(=O)n2C (configuration not stated),-5,-3,2,20,21,13
Cc1cc(=O)oc2ccc(OC(=O)c3cccc(S(=O)(=O)N4CCOCC4)c3)cc12,-7,-1,0,101*,-30,39
CC(C)[C@@H]1CC[C@@H](C)C[C@H]1OC(=O)C[n+]1cc(-c2ccc(Cl)cc2)n2c1CCCCC2,40,8,-15,64*,-2,50
COc1ccc(C2NN=C(c3ccc(C)cc3)S2)cc1 (configuration not stated),50*,-5,-289,26,-172,-35
Cc1ccc(S(=O)(=O)N2CCOCC2)cc1NC(=O)Cn1c(=O)ccn(Cc2ccccc2)c1=O,6,nt,8,7,nt,1
CCCC(=O)N1CCN(c2ccc(NC(=O)c3cc4ccccc4o3)cc2Cl)CC1,54*,1,-65,95*,-48,81*
COc1ccc(Cl)cc1Cn1c(C)c(C(=O)NCc2ccc3c(c2)OCCO3)sc1=O,9,nt,-8,6,nt,17
Cc1nc2sc(-c3ccccc3)cc2c(=O)[nH]1,77*,17*,-65,57*,36,32
Oc1cccc2ccc(/C=C/c3ccccc3Cl)nc12,36,-2,-245,95*,33,74*
Cc1cc(NC(=O)COc2ccc3ccccc3c2Br)no1,-11,nt,-371,-17,nt,-31
N#Cc1cc2c(nc1SCC(N)=O)CCCCC2,20,2,-145,-4,-77,-2
COc1ccccc1CN(C)C[C@@H]1OCc2cnnn2CCCC(=O)N([C@H](C)CO)C[C@H]1C,-7,nt,7,-9,nt,13
C=CC[C@@H](CC(=O)N(CCO)Cc1ccccc1)C(=O)N[C@@H](COC(=O)[C@@H](CC=C)Cc1ccc(F)cc1)Cc1ccccc1,24,nt,6,58*,nt,42
